Consider 43 compounds from PMC4336329 (PLoS ONE, 2015).

About 14,000 (4.5%) of roughly 310,000 compounds showed an effect of 50% or more. The effect is printed as a negative number. The sample as a whole holds a higher share of strong results than the screen did.
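Note: peak tail current of the secondary pulse compared with the same well before compound.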

The target of this test is human ether-à-go-go-related gene (hERG) potassium channel (human, UniProt Q12809). Description: primary screen, population patch clamp on CHO cells stably expressing hERG; higher = less effect of the substance.
Chain of human ether-à-go-go-related gene (hERG) potassium channel (Q12809 whole entry, looked up): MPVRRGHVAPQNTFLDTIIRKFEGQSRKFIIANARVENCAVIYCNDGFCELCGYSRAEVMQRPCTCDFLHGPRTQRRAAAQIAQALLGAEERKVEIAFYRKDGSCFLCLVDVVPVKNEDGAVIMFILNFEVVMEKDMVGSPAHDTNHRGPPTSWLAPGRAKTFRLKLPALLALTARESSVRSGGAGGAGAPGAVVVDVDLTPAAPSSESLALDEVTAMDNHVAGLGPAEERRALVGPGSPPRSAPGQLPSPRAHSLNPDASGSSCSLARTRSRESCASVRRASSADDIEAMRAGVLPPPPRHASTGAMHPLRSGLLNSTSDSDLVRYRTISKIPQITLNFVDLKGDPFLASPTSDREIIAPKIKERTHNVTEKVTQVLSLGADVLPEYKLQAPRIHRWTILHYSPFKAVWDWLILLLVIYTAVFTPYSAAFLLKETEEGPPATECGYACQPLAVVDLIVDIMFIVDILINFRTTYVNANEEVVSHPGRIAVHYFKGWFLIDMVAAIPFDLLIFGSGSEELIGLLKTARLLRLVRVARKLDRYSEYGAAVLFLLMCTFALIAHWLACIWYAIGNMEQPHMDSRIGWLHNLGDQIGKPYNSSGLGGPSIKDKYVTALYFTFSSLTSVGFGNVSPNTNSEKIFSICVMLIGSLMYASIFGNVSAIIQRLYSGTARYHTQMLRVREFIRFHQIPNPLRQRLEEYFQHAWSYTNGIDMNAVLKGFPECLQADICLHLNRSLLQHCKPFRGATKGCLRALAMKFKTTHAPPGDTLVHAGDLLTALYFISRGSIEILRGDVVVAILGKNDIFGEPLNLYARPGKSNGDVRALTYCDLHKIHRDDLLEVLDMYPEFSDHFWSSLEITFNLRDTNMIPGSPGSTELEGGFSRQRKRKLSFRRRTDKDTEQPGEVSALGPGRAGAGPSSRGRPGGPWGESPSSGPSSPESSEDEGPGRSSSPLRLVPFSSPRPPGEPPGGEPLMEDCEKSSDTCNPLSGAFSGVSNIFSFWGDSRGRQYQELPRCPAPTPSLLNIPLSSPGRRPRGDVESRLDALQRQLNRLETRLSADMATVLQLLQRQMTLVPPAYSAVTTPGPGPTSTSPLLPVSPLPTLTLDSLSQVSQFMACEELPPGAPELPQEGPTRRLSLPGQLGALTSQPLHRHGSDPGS
As for `CCc1cccc(C)c1N(C(=O)Cn1c(CO)nc2ccccc21)C(C)COC` (stereo not shown), the “hERG current change (%, negative = inhibition) at 10uM” value was -5.89%.

With `COCCN(C(=O)COC(=O)c1nc(Cl)ccc1Cl)c1c(N)n(Cc2ccccc2)c(=O)[nH]c1=O`, the “hERG current change (%, negative = inhibition) at 10uM” value was 20.3%.

On to `O=C(c1cc2ncccn2n1)N1CCc2c([nH]c3ccccc23)C1c1ccccc1F` (stereo not shown), for which the “hERG current change (%, negative = inhibition) at 10uM” value is -5.11%.

For the compound `CCCc1cc(=O)oc2cc(OCC(=O)NCCCn3ccnc3)ccc12`, the “hERG current change (%, negative = inhibition) at 10uM” value is given as -47.1%.

For the compound `O=C(Nc1ncc(Cc2ccccc2)s1)C1=NCCN1`, the “hERG current change (%, negative = inhibition) at 10uM” value was 6.81%.

For `Cc1nnc(-c2cnn(C)c2N)n1Cc1ccc2c(c1)OCO2`, the “hERG current change (%, negative = inhibition) at 10uM” value turned out to be 5.96%.

Take `CCCCCc1cc(=O)oc2c(C(CCN3CCCC3)c3ccc(N(C)C)cc3)c(OC)cc(OC)c12` (stereo not shown): the “hERG current change (%, negative = inhibition) at 10uM” value was -57.5%.

Regarding `Cc1[nH]nc(Nc2ccc(O)cc2)c1[N+](=O)[O-]`, the “hERG current change (%, negative = inhibition) at 10uM” value was 23.6%.

For the compound `C#CCSc1nnnn1-c1cccc(Cl)c1`, the “hERG current change (%, negative = inhibition) at 10uM” value is given as -9.19%.

Take `CN(C)S(=O)(=O)c1cccc(NC(=O)C2Cc3ccccc3CN2C(=O)c2ccccc2)c1` (stereo not shown): the “hERG current change (%, negative = inhibition) at 10uM” value is listed as 4.2%.

For `COC(=O)c1cc(C(=O)OC)cc(-n2c(C)cc(C(=O)CC#N)c2C)c1`, the “hERG current change (%, negative = inhibition) at 10uM” value is -31.2%.

Regarding `Cc1ccc(C(=O)C[n+]2cccc3ccccc32)cc1.[Br-]`, the “hERG current change (%, negative = inhibition) at 10uM” value was found to be -9.35%.

Take `CC(C)CCCN1CCN=C1Nc1ccccc1`: the “hERG current change (%, negative = inhibition) at 10uM” value was found to be -3.11%.

As for `CCCCN(Cc1ccccc1)C(=O)CCN1C(=O)C2C3C=CC(C3)C2C1=O` (stereo not shown), the “hERG current change (%, negative = inhibition) at 10uM” value is 1.48%.

In the case of `Cc1ccc(-n2nc(C)c3c(C)c(CCC(=O)O)c(C)nc32)cc1`, the “hERG current change (%, negative = inhibition) at 10uM” value is 12.6%.

Take `N#Cc1nc(-c2ccccc2F)oc1NCc1cccc2c1OCO2`: the “hERG current change (%, negative = inhibition) at 10uM” value was -24.9%.

With `CCn1c(=O)cc(SCC(=O)N2CCN(c3ccccc3F)CC2)c2ccccc21`, the “hERG current change (%, negative = inhibition) at 10uM” value came out at -21.7%.

Take `CCCn1c(N)c(C(=O)CSc2n[nH]c(-c3ccc(C)cc3)n2)c(=O)[nH]c1=O`: the “hERG current change (%, negative = inhibition) at 10uM” value turned out to be 22.2%.

Turning to `COC(=O)C1=C(C)N(Cc2ccccc2)C(=O)N[C@H]1c1ccco1`, the “hERG current change (%, negative = inhibition) at 10uM” value is 5.95%.

As for `Clc1ccc2c(N3CCNCC3)ccnc2c1`, the “hERG current change (%, negative = inhibition) at 10uM” value is on record as -41.9%.

`Cc1ccccc1C(=O)c1cccn1CC(=O)NCc1ccccc1`: the “hERG current change (%, negative = inhibition) at 10uM” value is listed as 21.7%.

For `COc1ccccc1-c1nnc(C2CCN(S(=O)(=O)c3ccccc3[N+](=O)[O-])CC2)o1`, the “hERG current change (%, negative = inhibition) at 10uM” value is listed as -45.2%.

`CC(=O)NCCc1nc2cc(NC(=O)c3ccc(F)cc3)ccc2n1C`: the “hERG current change (%, negative = inhibition) at 10uM” value came to 9.6%.

Regarding `CC1CCCN(C(=O)c2ccc([N+](=O)[O-])o2)C1` (stereo not shown), the “hERG current change (%, negative = inhibition) at 10uM” value is 21.6%.

For the compound `O=C(c1ccccc1)N1CCN(CC(O)COc2ccc(Br)cc2)CC1` (stereo not shown), the “hERG current change (%, negative = inhibition) at 10uM” value is listed as -64.9%.

With `COc1ccc(C2=NN(C(C#N)c3ccc(OC)c(OC)c3)C(c3ccccc3)C2)cc1` (stereo not shown), the “hERG current change (%, negative = inhibition) at 10uM” value was 23.8%.

Take `Cc1cccc(C2c3[nH]c4ccccc4c3CCN2Cc2cccn2-c2ncccn2)c1` (stereo not shown): the “hERG current change (%, negative = inhibition) at 10uM” value was -77.8%.

Regarding `COc1ccc(/C=N/NC(=O)c2ccn[nH]2)cc1COc1ccc(Cl)cc1`, the “hERG current change (%, negative = inhibition) at 10uM” value is on record as 2.09%.

Turning to `O=C(Nc1ccc(F)c(F)c1)C1CCN(S(=O)(=O)c2cccs2)CC1`, the “hERG current change (%, negative = inhibition) at 10uM” value is reported as -53.7%.

On to `CC(NCc1ccc(S(N)(=O)=O)cc1)C(=O)Nc1cccc(Cl)c1` (stereo not shown), for which the “hERG current change (%, negative = inhibition) at 10uM” value was -8.15%.

For `CCc1ccc(CN2CCC(n3nccc3NC(=O)C3CCCC3)CC2)cc1`, the “hERG current change (%, negative = inhibition) at 10uM” value is on record as -76.3%.

For the compound `COc1ccccc1OCCNC(=O)c1cc(=O)[nH]c2ccccc12`, the “hERG current change (%, negative = inhibition) at 10uM” value was -4.62%.

Regarding `Cc1ccc(CN2CC(C(=O)O)CC2=O)cc1` (stereo not shown), the “hERG current change (%, negative = inhibition) at 10uM” value was 6.55%.

As to `COc1cc(OC)nc(Oc2cc(/C=N/O)ccc2OC)n1`, the “hERG current change (%, negative = inhibition) at 10uM” value is recorded as 0.516%.

As for `O=C(N/C(=C\c1ccc(Br)cc1)C(=O)N1CCCC1)c1ccccc1F`, the “hERG current change (%, negative = inhibition) at 10uM” value is recorded as -71.8%.

Take `N#CC1=C(N)Oc2cc(N)ccc2C1c1ccc(F)cc1F` (stereo not shown): the “hERG current change (%, negative = inhibition) at 10uM” value was -22.9%.

In the case of `CC(=O)NCCC(=O)N(C)CC1CCN(CCc2cccc(C(F)(F)F)c2)CC1`, the “hERG current change (%, negative = inhibition) at 10uM” value was 2.52%.

In the case of `COc1ccc2oc(=O)cc(CN3CCN(Cc4ccc(OC)c(OC)c4OC)CC3)c2c1`, the “hERG current change (%, negative = inhibition) at 10uM” value was -39.7%.

For the compound `Nc1c(C(=O)OC2CCCCC2)c2nc3ccccc3nc2n1CC1CCCO1` (stereo not shown), the “hERG current change (%, negative = inhibition) at 10uM” value is reported as -63.7%.

Turning to `COc1ccc(OC)c(NC(=O)Nc2nnc(N3CCC(C)CC3)s2)c1`, the “hERG current change (%, negative = inhibition) at 10uM” value is given as 5.07%.

Turning to `Cn1c(=O)c(=O)n(C)c2cc(N3CCCCC3)c(NS(=O)(=O)c3ccc([N+](=O)[O-])cc3)cc21`, the “hERG current change (%, negative = inhibition) at 10uM” value is -50.6%.

Regarding `COc1ccc(S(=O)(=O)n2cccc2)c(OC)c1`, the “hERG current change (%, negative = inhibition) at 10uM” value is on record as 5.65%.

With `CC(C)(C)NC(=O)CN1CCCN(C(=O)c2cccc(S(=O)(=O)N3CCc4ccccc43)c2)CC1`, the “hERG current change (%, negative = inhibition) at 10uM” value worked out at -7.51%.
